CYP2C9 inh = inhibitors of human CYP2C9 | P11712 | CYP2C9 Supersomes, luciferin-H conversion, luminescence | inhibition, % at 5 µM | 96,000 tested, 20% active;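 active means blocking of liver enzyme CYP2C9 beyond about 50% at 5 µM, limit read from the data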
CYP2C19 inh = blocks human cytochrome P450 2C19. CYP2C19 Supersomes, luciferin-H EGE luminescence, 30 min. inhibition, % at 5 µM. 96,000 tested, 21% active;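 active means CYP2C19 inhibition above a set limit at 5 µM in the primary screen, cut at about 50% in these data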
Target sequence (P33261 whole entry, looked up): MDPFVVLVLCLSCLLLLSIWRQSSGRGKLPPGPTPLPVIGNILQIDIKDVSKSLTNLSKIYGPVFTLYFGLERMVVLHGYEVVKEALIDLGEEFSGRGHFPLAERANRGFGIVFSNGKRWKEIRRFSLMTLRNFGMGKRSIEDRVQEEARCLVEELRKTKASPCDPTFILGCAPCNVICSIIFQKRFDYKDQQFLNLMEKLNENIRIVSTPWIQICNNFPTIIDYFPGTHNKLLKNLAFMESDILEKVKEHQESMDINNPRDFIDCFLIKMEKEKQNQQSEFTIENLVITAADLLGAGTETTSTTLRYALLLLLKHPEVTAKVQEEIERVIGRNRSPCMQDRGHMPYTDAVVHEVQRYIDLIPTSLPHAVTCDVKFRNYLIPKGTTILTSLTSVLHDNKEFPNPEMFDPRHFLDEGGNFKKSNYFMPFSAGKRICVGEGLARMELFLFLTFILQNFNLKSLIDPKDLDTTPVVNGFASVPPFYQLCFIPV
CYP2C9 act = increases human cytochrome P450 2C9 activity. activation factor at 5 µM. recombinant CYP2C9, luciferin-H conversion, luminescence; stronger effect = higher value; factor 1 = untreated enzyme, 0 = blocked. 96,000 tested, 1.4% active. AID 1024;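 active means activation factor of 2 or more for CYP2C9 at a 5 µM dose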
CYP2C19 act = cytochrome P450 2C19 (human) activation; recombinant CYP2C19, luciferin-H EGE luminescence; stronger effect = higher value; 0 = fully inhibited enzyme, 1 = untreated enzyme; activation factor at 5 µM; 96,000 tested, under 10 active; AID 1025;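 active means activation factor of at least 2 at 5 µM in the primary screen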
PTK2B oligo ant = Pyk2 (human) oligomerization antagonism | Q14289 | Q293 cells, Pyk2 FERM NanoBiT luminescence; stronger effect = lower value | z-score (the deposit names both 25 µM and 10 µM) | 99,000 tested, 0.83% active;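 active means Z-score of -3 or lower, scaled per plate to the spread of control and sample wells; inactive means z-score above -3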;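 further: negative z-score means lost luminescence so less FERM oligomerization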
A number is an active result; 0 = inactive; - = no result given. Shown are actives, neighbours in structure and some others; about 28% of the full set was active somewhere.

SMILES | CYP2C9 inh | CYP2C19 inh | CYP2C9 act | CYP2C19 act | PTK2B oligo ant
Cc1cccc(NC(=O)CSc2ncnc3c2oc2ccccc23)c1 | 62.7 | 0 | 0 | 0 | -
Cc1cccc(/C=N\NC(=O)c2sccc2-n2cccc2)c1 | 0 | 0 | 0 | 0 | 0
CCn1c(SCC(=O)N2CCC(C)CC2)nnc1-c1ccc(S(=O)(=O)N2CCN(C)CC2)cc1 | 0 | 0 | 0 | 0 | 0
N#CCc1nnc2n1-c1ccccc1CCC2 | 0 | 0 | 0 | 0 | 0
Cn1c(=O)c2c(nc(OCc3ccccc3)n2C)n(C)c1=O | 0 | 0 | 0 | 0 | -
Cc1ccc(NC(=O)c2ccc(CSc3nccc(C)n3)cc2)cc1 | 64.5 | 0 | 0 | 0 | 0
CCOC(=O)c1cnc(SCc2nc(N)nc(Nc3ccc(F)cc3)n2)nc1N | 66.1 | 72.4 | 0 | 0 | 0
O=S(=O)(c1ccccc1F)N(Cc1ccco1)Cc1nnc(-c2ccccc2Br)o1 | 68.2 | 50.1 | 0 | 0 | 0
Cc1ccccc1NC(=S)NC(NC(=O)C(C)(C)C)C(Cl)(Cl)Cl (stereo unspecified) | 97 | 0 | 0 | 0 | 0
O=S(=O)(N1CCCCCC1)N1CCN(S(=O)(=O)N2CCCCC2)CC1 | 0 | 0 | 0 | 0 | 0
CSc1ccc(-c2nnn(Cc3ccccn3)n2)cc1 | 0 | 67 | 0 | 0 | 0
Cc1cccc(N(CC(=O)NC2CCCCC2)C(=O)CCCC(=O)Nc2ccccn2)c1 | - | - | - | - | 0
COc1ccccc1Nc1nc(-c2sc(NC(=O)c3ccc([N+](=O)[O-])cc3)nc2C)cs1 | 78 | 0 | 0 | 0 | -
COC(=O)c1cc2ccsc2n1CC(=O)Nc1cc(C)cc(C)c1 | 66 | 0 | 0 | 0 | 0
CC(=O)CCc1c[nH]c2c(C(=O)O)cccc12 | 0 | 0 | 0 | 0 | 0
CN1CCN(C(=O)c2ccc3c(=O)n(Cc4ccco4)c(=S)[nH]c3c2)CC1 | 0 | 0 | 0 | 0 | 0
Cc1ccc(C(=O)CSc2nn3c(=O)c(C(C)(C)C)nnc3s2)cc1 | 0 | 0 | 0 | 0 | 0
COc1ccc(N2CCN(S(=O)(=O)c3ccc4c(c3)CCCC4)CC2)c([N+](=O)[O-])c1 | 0 | 0 | 0 | 0 | 0
Cc1ccc(CSC2=Nc3ccccc3C3=NC(CC(=O)NCc4ccco4)C(=O)N23)cc1 (stereo unspecified) | 79 | 0 | 0 | 0 | 0
Cc1ccc(Nc2cnn(C34CC5CC(CC(CC(=O)O)(C5)C3)C4)c(=O)c2Cl)cc1 | 0 | 0 | 0 | 0 | 0
O=C(c1ccc(Cl)cc1)c1oc2ccccc2c1CS(=O)(=O)c1ccccc1 | 0 | 0 | 0 | 0 | 0
O=C1C2C3CCC(C3NCc3ccccc3)C2C(=O)N1Cc1ccccc1 (stereo unspecified) | 0 | 0 | 0 | 0 | 0
OCCNc1nc2ccc(Cl)cc2[nH]1 | 0 | 0 | 0 | 0 | 0
O=C(Cn1cccc1)NC1CCCCCC1 | 0 | 0 | 0 | 0 | 0
Cc1ccc(C(=C2C3C=CC2C2C(=O)NC(=O)C32)c2ccc(C)cc2)cc1 (stereo unspecified) | 0 | 0 | 0 | 0 | 0
SMILES | CYP2C9 inh | CYP2C19 inh | CYP2C9 act | CYP2C19 act | PTK2B oligo ant
Cc1cccc(NC(=O)CSc2nnc(CSc3nc(C)cc(C)n3)n2Cc2ccco2)c1 | 0 | 0 | 0 | 0 | 0
O=C(Nc1ccncc1)C1CCCN(S(=O)(=O)c2cccc3cccnc23)C1 (stereo unspecified) | 94.2 | 98.7 | 0 | 0 | -
Cc1ccc(-c2noc(CCC(=O)N3CCCC3)n2)cc1 | 52 | 52 | 0 | 0 | 0
Clc1ccc(-c2nc3cnccn3c2NC2CCCC2)cc1 | 89 | 76 | 0 | 0 | 0
CC(C)Cc1nc2oc3c(N4CCN(CCO)CC4)ncnc3c2c2c1CCCC2 | 67 | 60 | 0 | 0 | 0
O=C(Nc1ncccc1O)c1cccc(S(=O)(=O)N2CCc3ccccc32)c1 | 75 | 72 | 0 | 0 | 0
S=C(NCc1ccccn1)Nc1ccc(Cl)c(Cl)c1 | 0 | 51 | 0 | 0 | 0
CCc1c(C(=O)NCc2ccccc2Cl)[nH]c(C)c1C(C)=O | 66.2 | 60.8 | 0 | 0 | 0
CCc1nc(NCc2ccccn2)c2oc3ccccc3c2n1 | - | - | - | - | -3.02
CN(C)CCNc1oc(COc2ccc(Cl)cc2Cl)nc1C#N | 0 | 0 | 0 | 0 | 0
CCOc1cc(S(=O)(=O)Nc2ccc(Cl)cn2)ccc1F | 96 | 0 | 0 | 0 | 0
CC1CCN(CCCNC(=O)c2cn(C)c3ccc(S(=O)(=O)N4CCCC4)cc3c2=O)CC1 | 0 | 0 | 0 | 0 | 0
O=C(c1ccncc1)N(Cc1ccccc1)Cc1nc2ccccc2c(=O)[nH]1 | 92.7 | 55.7 | 0 | 0 | 0
CCN1CCN(c2ccc(NC(=O)c3cccnc3)cc2Cl)CC1 | 0 | 0 | 0 | 0 | 0
Cc1ccc(-c2nnn(CC(=O)N(c3ccccc3F)C(C(=O)NCC3CCCO3)c3c[nH]c4ccccc34)n2)cc1 (stereo unspecified) | 75.3 | 0 | 0 | 0 | 0
CC(=O)c1cccc(NC(=O)C(OC(=O)/C=C/c2ccc3c(c2)OCO3)c2ccccc2)c1 (stereo unspecified) | 94.7 | 76.5 | 0 | 0 | 0
CCc1ccc(CNC(=O)CN2C(=O)COc3ccccc32)cc1 | 0 | 72.3 | 0 | 0 | 0
O=C(NCCCn1ccnc1)c1cnn2c1NC(c1ccccc1)CC2C(F)(F)F (stereo unspecified) | 97 | 85 | 0 | 0 | 0
CN(C)c1cccc(NC(=O)CCc2ccccc2)c1 | 0 | 95 | 0 | 0 | 0
COc1ccccc1NC(=O)CSc1ccc2nnc(-c3ccncc3)n2n1 | 0 | 0 | 0 | 0 | -
O=C(c1ccc(F)cc1F)N(Cc1ccccn1)Cc1ccco1 | 0 | 73 | 0 | 0 | 0
COC(=O)CCN(C1CCCCC1)S(=O)(=O)c1ccc(S(=O)(=O)NC2CCCCC2)cc1 | 100 | 97 | 0 | 0 | 0
C/C(=N\NC(=O)c1cccc(F)c1)c1ccc(Br)s1 | 0 | 0 | 0 | 0 | 0
CCOc1ccc(C(=O)N/N=C(\c2ccccc2)c2ccccn2)cc1 | 0 | 0 | 0 | 0 | 0
Cc1nn(-c2ccccc2)c2[nH]c(=O)c(CNc3ccc4c(c3)OCCO4)cc12 | 61 | 0 | 0 | 0 | 0
SMILES | CYP2C9 inh | CYP2C19 inh | CYP2C9 act | CYP2C19 act | PTK2B oligo ant
CSC1=NCCN1C(=O)Cc1cccs1 | 0 | 0 | 0 | 0 | -
CN(C)CCNC(=O)Nc1ccc(Cl)c(Cl)c1 | 0 | 0 | 0 | 0 | 0
COc1cc2c(cc1OC)-c1cc(Nc3ccc4c(c3)OCCO4)nc(=O)n1CC2 | 67 | 0 | 0 | 0 | 0
Cn1c(=O)c2sccc2n2c(CCCC(=O)NCc3ccc4c(c3)OCO4)nnc12 | 0 | 77 | 0 | 0 | 0
CCN(c1ccccc1)S(=O)(=O)c1cc(OC)ccc1OC | 69 | 90 | 0 | 0 | 0
COc1ccc(Cl)cc1NC(=O)CN1CCC(n2nnc3ccccc32)CC1 | - | - | - | - | 0
COc1ccc(C(OC(=O)c2ccco2)C(=O)NCc2ccco2)cc1 (stereo unspecified) | 0 | 0 | 0 | 0 | 0
CCOc1ccc(-c2n[nH]c(C)c2-c2ccccc2OC)c(O)c1 | 0 | 0 | 0 | 0 | 0

Source: PubChem BioAssay (Sanford-Burnham Center for Chemical Genomics)
